Data reported in PubChem BioAssay AID1273 (Columbia University Molecular Screening Center, 2008).
Among all 130,000 compounds or so, about 1,200 (0.92%) were called active.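 Rule for the calls: active = inhibition above the mean plus 3 SD, with well images judged a real hit on visual review (cut at about 60% in these data, passing the limit was not always enough); inconclusive = inhibition over the cutoff but images rejected on review; inactive = inhibition not above the cutoff.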 The sample as a whole holds a higher share of actives than the screen did.

Assay: insulin gene promoter suppression in islet cells – imaging, TRM-6 cells (human fetal islet line), eGFP reporter, cell count, primary screen (AID 1273;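 for normalized cell count: cells exposed to compound for 48 h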)
Conditions: at 2 µM, reporter expression induced with tamoxifen; inhibition: stronger effect = higher value; normalized cell count: measured here: cell count, toxicity
For `CCSc1sc(CC)cc1C=O`, the inhibition was 57.1% (inactive) and the normalized cell count was 96.8%. For `O=C(CSc1ccsc1[N+](=O)[O-])N1CCCCC1`, the inhibition was -33.3% (inactive) and the normalized cell count was 80.7%. In the case of `CCc1nnc(NS(=O)(=O)c2ccc(NC(=S)NC(=O)c3cccs3)cc2)s1`, the inhibition was -11.1% (inactive) and the normalized cell count was 96.4%. For `CCOC(=O)c1ccc(NNC(C)=O)c([N+](=O)[O-])c1`, the inhibition was -68.4% (inactive) and the normalized cell count was 62.3%. In the case of `CN1C(=O)C(CC(=O)Nc2ccccc2)S/C1=N/c1nccs1` (centres undefined), the inhibition was -107% (inactive) and the normalized cell count was 120%. In the case of `C=CCSc1nc2ccccc2[nH]1`, the inhibition was 81.8% (active) and the normalized cell count was 184%. With `CCSc1ccccc1C(=O)Nc1ccc2c(c1)OCO2` the inhibition was -63.2% (inactive) and the normalized cell count was 84.3%. With `CC(C)(C)c1cc(=O)n2c(nc3ccccc32)[nH]1` the inhibition was 29.4% (inactive) and the normalized cell count was 245%. In the case of `COCn1c(COc2ccccc2)nc2ccccc21`, the inhibition was 30% (inactive) and the normalized cell count was 132%. For `Cc1ccc(O)c(CCc2ccccc2)n1`, the inhibition was 91.9% (active) and the normalized cell count was 94.3%. For `Cc1cccc(C)c1NC(=O)C1(N(C(=O)c2ccccn2)c2ccc(O)cc2)CCCCC1`, the inhibition was 6.67% (inactive) and the normalized cell count was 38.5%. With `COc1ccc(C2CC(c3cccs3)=NN2C(=O)CSc2nncs2)cc1OC` (centres undefined) the inhibition was 66.7% (inactive) and the normalized cell count was 95.8%. For `COC(=O)Cn1c(=NC(=O)c2cc(OC)c(OC)c(OC)c2)sc2cc(OC)ccc21`, the inhibition was -14.3% (inactive) and the normalized cell count was 101%. With `C=CCNC(=O)/C(=C\c1cccc([N+](=O)[O-])c1)NC(=O)c1ccccc1` the inhibition was -26.7% (inactive) and the normalized cell count was 102%. In the case of `COc1ccc(OC)c(NC(=O)CCN2CCC(C)CC2)c1`, the inhibition was 34.2% (inactive) and the normalized cell count was 86.9%. In the case of `CC1(C)CC(=O)c2cnc3nc4ccccc4n3c2C1`, the inhibition was 76.2% (active) and the normalized cell count was 56.3%. With `COc1cccc2cc(S(=O)(=O)c3ccc(C)cc3)/c(=N/NS(=O)(=O)c3ccc(C)cc3)oc12` the inhibition was 27.3% (inactive) and the normalized cell count was 139%. With `Cc1ccc(N/C=C/C(=O)c2ccccc2)cc1C` the inhibition was 7.69% (inactive) and the normalized cell count was 107%. With `Cc1ccccc1NC(=O)Cc1nnc(SCC(=O)N2CCN(c3ccccc3)CC2)n1C` the inhibition was 18.2% (inactive) and the normalized cell count was 112%. With `Cc1ccc(CC(=O)Nc2cccc(C#N)c2)cc1` the inhibition was -16.7% (inactive) and the normalized cell count was 153%. In the case of `COc1ccc(-c2cn3cccnc3n2)cc1`, the inhibition was 23.5% (inactive) and the normalized cell count was 80.6%. With `O=c1c(Cl)c(NC2CC2)cnn1-c1ccccc1` the inhibition was -85% (inactive) and the normalized cell count was 114%. With `COC(=O)c1ccc(CN(c2ccccc2OC)S(=O)(=O)c2cccs2)o1` the inhibition was 7.89% (inactive) and the normalized cell count was 71.6%. With `COC(=O)C(NS(=O)(=O)c1ccc(F)cc1)c1ccccc1` (centres undefined) the inhibition was -16.3% (inactive) and the normalized cell count was 140%. In the case of `Cc1ccc(NC(=O)N2CCC(c3nc4c(nnn4Cc4c(F)cccc4Cl)c(=O)[nH]3)CC2)cc1`, the inhibition was 6.25% (inactive) and the normalized cell count was 107%. In the case of `COC(=O)NNC1=CC(=O)CC(C)(C)C1`, the inhibition was -26.7% (inactive) and the normalized cell count was 74.6%. In the case of `Cc1ccc(-n2cc(CN(C)Cc3nccn3C)c(-c3cccc(C)c3)n2)cc1`, the inhibition was 41.7% (inactive) and the normalized cell count was 124%. With `Clc1ccc(-c2csc(-c3ccncc3)n2)cc1` the inhibition was -16.7% (inactive) and the normalized cell count was 49.8%. For `Cc1ccc(S(=O)(=O)N(C)C)cc1NC(=O)COC(=O)C1COc2ccccc2O1` (centres undefined), the inhibition was -44.4% (inactive) and the normalized cell count was 51.1%. With `CC(Oc1ccc(Cl)cc1)C(=O)OCC(=O)Nc1ncc(Cl)cc1Cl` (centres undefined) the inhibition was 20% (inactive) and the normalized cell count was 100%. With `COc1cc(NC(=O)c2cccs2)ccc1NC(=O)c1ccccc1Cl` the inhibition was 20% (inactive) and the normalized cell count was 118%. In the case of `O=C1CCC(C(=O)Nc2ccc(OC(F)F)cc2)N1` (centres undefined), the inhibition was 72.7% (active) and the normalized cell count was 73.3%. For `Cc1nc(-c2ccc(NC(=O)c3cccs3)cc2)cs1`, the inhibition was 43.8% (inactive) and the normalized cell count was 89.3%. With `CS(=O)(=O)N1CCc2cc(C(=O)Nc3ccccc3)ccc21` the inhibition was 43.6% (inactive) and the normalized cell count was 103%. With `Cc1ccsc1C(=O)N/N=C/c1ccc([N+](=O)[O-])cc1` the inhibition was 6.67% (inactive) and the normalized cell count was 153%. In the case of `O=[N+]([O-])c1ccccc1NCc1ccccc1Cl`, the inhibition was 33.3% (inactive) and the normalized cell count was 123%. For `CCOC(=O)Cn1nnnc1C`, the inhibition was 26.7% (inactive) and the normalized cell count was 95.5%. In the case of `Cc1cc2nnc(SCC(=O)N3CCN(c4ccccc4)CC3)n2c(N)n1`, the inhibition was 74.3% (active) and the normalized cell count was 82.1%. With `COCCNC(=O)NC(=O)COC(=O)C1(c2ccc(Cl)cc2)CC1` the inhibition was 38.9% (inactive) and the normalized cell count was 75.1%. For `O=C(COC(=O)c1ccc(O)cc1)Nc1nccs1`, the inhibition was 16.7% (inactive) and the normalized cell count was 74.1%. For `Cn1c(N)c(C(=O)COC(=O)c2cnc(Cl)c(Cl)c2)c(=O)n(C)c1=O`, the inhibition was -42.9% (inactive) and the normalized cell count was 106%. With `COc1ccccc1CSc1nc2ccccc2[nH]1` the inhibition was -54.8% (inactive) and the normalized cell count was 124%. For `C/C(Cn1nnc2ccccc21)=N\OC(=O)c1cc(F)c(F)cc1Cl`, the inhibition was -55% (inactive) and the normalized cell count was 99.6%. With `COc1ccc(NC(=O)CSc2nnc(-c3cccs3)n2Cc2ccco2)cc1OC` the inhibition was 72.7% (active) and the normalized cell count was 109%. For `CC(OC(=O)CCc1nc(=O)c2ccccc2n1C)C(=O)NCc1ccc2c(c1)OCO2` (centres undefined), the inhibition was -58.8% (inactive) and the normalized cell count was 141%. In the case of `C1CC1Cc1noc(CN2CCN(CC3CC3)CC2)n1`, the inhibition was 0% (inactive) and the normalized cell count was 97.5%. For `CN(C)CCNC(=O)/C(=C/c1cccc([N+](=O)[O-])c1)NC(=O)c1ccccc1`, the inhibition was -14.3% (inactive) and the normalized cell count was 101%. With `Cc1ccc(NC(=O)C2(N3CCC3=O)CCCCC2)cc1` the inhibition was -35.7% (inactive) and the normalized cell count was 133%. In the case of `COc1ccc(Cn2nnc3c(=O)[nH]c(C4CCN(C(=O)c5ccccc5Cl)CC4)nc32)cc1`, the inhibition was 72.7% (active) and the normalized cell count was 34.3%. In the case of `S=C(NCc1cccnc1)Nc1ccc(Cl)cc1Cl`, the inhibition was -31.6% (inactive) and the normalized cell count was 122%. With `CCOC(=O)c1nnn(-c2nonc2-n2cccc2)c1CN1CCOCC1` the inhibition was 13.9% (inactive) and the normalized cell count was 62.1%. With `O=C(C1CCCO1)N1CCN(C(=S)NC2CC2)CC1` (centres undefined) the inhibition was -29.4% (inactive) and the normalized cell count was 80.6%. For `Cc1nc2ccccc2cc1O`, the inhibition was 67.9% (active) and the normalized cell count was 57.9%. With `N/C(=N\OC(=O)N1c2ccccc2Sc2ccccc21)c1ccc(Br)cc1` the inhibition was 79.3% (active) and the normalized cell count was 124%. With `CCN(CC)Cc1c(C(=O)OC)nnn1-c1nonc1N` the inhibition was 72.4% (active) and the normalized cell count was 14.1%. With `O=C(COc1cccc2ccccc12)Nc1cc(S(=O)(=O)N2CCOCC2)ccc1N1CCOCC1` the inhibition was 11.1% (inactive) and the normalized cell count was 67.5%. With `COc1ccccc1C1=Nc2cccc3cccc(c23)N1` the inhibition was -6.67% (inactive) and the normalized cell count was 113%.
